The full data set covers some 8,800 targets. This sample favours those with a hit. About 0.5% of all pairs of compound and target were hits. Unmarked numbers belong to inactive results.
How the values were obtained:
Assay in all cases: log2 fold change, soluble protein after heating vs DMSO (PISA); higher = thermal stabilisation; K562 lysate, 10 uM; active = over 0.2 and 3.5 SD of the protein, either way, in both replicates (recomputed)
[1] = compound: Cc1cn(-c2cc(NC(=O)c3ccc(C)c(Nc4nccc(-c5cccnc5)n4)c3)cc(C(F)(F)F)c2)cn1 [nilotinib]
In short: (§1)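 K562 pellets were dounce-homogenised in PBS pH 7.4 containing 1 mM MgCl2, and the crude extract, at 1 mg/mL protein, was exposed to 10 μM compound for 30 min. Aliquots were heated for 3 min across 48°C-58°C, pooled, brought to 0.5% NP-40 at 4°C and spun at 21,000xg for 90 min, with the supernatant taken as soluble protein. TMTpro 16plex LC-MS/MS with equalised channel sums quantified that protein. Values are log-two fold changes in thermal stability relative to solvent controls, taken from duplicates.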

[2] = compound: Cc1nc(Nc2n[nH]c3c2CN(C(=O)N[C@H](CN(C)C)c2ccccc2)C3(C)C)c2sccc2n1
In short: as §1

[3] = compound: Cc1nc(Nc2ncc(C(=O)Nc3c(C)cccc3Cl)s2)cc(N2CCN(CCO)CC2)n1 [dasatinib]
In short: as §1

[4] = compound: Cc1ncc(-c2ccnc(Nc3ccc(S(C)(=O)=O)cc3)n2)n1C(C)C
In short: as §1

[5] = compound: Cn1cc(-c2ccc3c(c2)CCN3C(=O)Cc2cccc(C(F)(F)F)c2)c2c(N)ncnc21
In short: as §1

[6] = compound: Cn1cc(CNCC2CCN(c3ncc(C(=O)NO)cn3)CC2)c2ccccc21 [quisinostat]
In short: as §1

[7] = compound: Cn1cncc1[C@@](N)(c1ccc(Cl)cc1)c1ccc2c(c1)c(-c1cccc(Cl)c1)cc(=O)n2C [tipifarnib]
In short: as §1

[8] = compound: NC(=O)Nc1cc(-c2cccc(F)c2)sc1C(=O)N[C@H]1CCCNC1
In short: as §1

[9] = compound: NC(=O)c1cnc(N[C@@H]2CCCC[C@@H]2N)nc1Nc1cccc(-n2nccn2)c1
In short: as §1

[10] = compound: NC1(c2ccc(-c3nc4ccn5c(=O)[nH]nc5c4cc3-c3ccccc3)cc2)CCC1
In short: as §1

[11] = compound: NCC(=O)Nc1ccc(-n2nc(C(F)(F)F)cc2-c2ccc3c(ccc4ccccc43)c2)cc1
In short: as §1

[12] = compound: O=C(CCCCCCC(=O)Nc1ccccc1)NO [vorinostat]
In short: as §1

[13] = compound: O=C(O)c1ccc2c(c1)nc(Nc1cccc(Cl)c1)c1ccncc12 [silmitasertib]
In short: as §1

[14] = compound: O=C1NC(=O)C(c2cnc3ccccn23)=C1c1cn2c3c(cc(F)cc13)CN(C(=O)N1CCCCC1)CC2
In short: as §1

[15] = compound: c1cn2cc(-c3ccc4cn[nH]c4c3)nc(Nc3ccc(N4CCOCC4)cc3)c2n1 [entospletinib]
In short: as §1

Sequence of UniProt Q9UKE5 (Q9UKE5 whole entry, looked up): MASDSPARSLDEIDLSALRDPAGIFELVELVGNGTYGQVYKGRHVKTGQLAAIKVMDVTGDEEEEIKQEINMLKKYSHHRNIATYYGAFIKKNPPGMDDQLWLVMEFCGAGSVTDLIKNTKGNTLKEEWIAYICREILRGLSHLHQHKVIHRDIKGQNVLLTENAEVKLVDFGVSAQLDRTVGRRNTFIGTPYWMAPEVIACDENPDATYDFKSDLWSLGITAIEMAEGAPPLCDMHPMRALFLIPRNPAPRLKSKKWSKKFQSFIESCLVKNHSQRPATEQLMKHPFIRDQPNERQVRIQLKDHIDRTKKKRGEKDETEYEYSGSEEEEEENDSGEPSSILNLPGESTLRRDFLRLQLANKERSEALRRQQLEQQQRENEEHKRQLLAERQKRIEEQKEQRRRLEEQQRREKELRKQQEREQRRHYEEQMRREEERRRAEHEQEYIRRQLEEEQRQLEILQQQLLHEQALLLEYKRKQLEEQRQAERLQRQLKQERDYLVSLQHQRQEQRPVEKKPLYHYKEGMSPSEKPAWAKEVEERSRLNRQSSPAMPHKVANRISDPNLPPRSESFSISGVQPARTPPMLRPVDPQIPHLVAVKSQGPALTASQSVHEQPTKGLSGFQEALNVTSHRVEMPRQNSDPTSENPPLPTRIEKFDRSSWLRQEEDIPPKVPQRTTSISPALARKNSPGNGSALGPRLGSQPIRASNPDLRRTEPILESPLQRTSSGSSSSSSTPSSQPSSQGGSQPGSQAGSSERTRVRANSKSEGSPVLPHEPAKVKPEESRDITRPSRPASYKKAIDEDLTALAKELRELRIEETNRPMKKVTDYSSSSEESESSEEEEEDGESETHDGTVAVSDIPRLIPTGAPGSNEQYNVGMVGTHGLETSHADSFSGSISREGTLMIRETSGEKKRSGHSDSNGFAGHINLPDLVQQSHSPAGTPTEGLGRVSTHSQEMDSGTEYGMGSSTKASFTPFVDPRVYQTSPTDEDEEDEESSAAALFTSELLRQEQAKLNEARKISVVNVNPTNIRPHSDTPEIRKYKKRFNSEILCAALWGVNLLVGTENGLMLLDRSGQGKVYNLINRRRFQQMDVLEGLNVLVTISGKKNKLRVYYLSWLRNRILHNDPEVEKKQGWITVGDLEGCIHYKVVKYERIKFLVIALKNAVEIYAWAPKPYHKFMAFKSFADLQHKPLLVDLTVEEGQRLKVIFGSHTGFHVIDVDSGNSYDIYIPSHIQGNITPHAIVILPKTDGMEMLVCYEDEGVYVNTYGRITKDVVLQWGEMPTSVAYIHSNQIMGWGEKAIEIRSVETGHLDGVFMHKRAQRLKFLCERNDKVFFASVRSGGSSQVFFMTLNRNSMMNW
Sequence of UniProt O43493 (O43493 whole entry, looked up): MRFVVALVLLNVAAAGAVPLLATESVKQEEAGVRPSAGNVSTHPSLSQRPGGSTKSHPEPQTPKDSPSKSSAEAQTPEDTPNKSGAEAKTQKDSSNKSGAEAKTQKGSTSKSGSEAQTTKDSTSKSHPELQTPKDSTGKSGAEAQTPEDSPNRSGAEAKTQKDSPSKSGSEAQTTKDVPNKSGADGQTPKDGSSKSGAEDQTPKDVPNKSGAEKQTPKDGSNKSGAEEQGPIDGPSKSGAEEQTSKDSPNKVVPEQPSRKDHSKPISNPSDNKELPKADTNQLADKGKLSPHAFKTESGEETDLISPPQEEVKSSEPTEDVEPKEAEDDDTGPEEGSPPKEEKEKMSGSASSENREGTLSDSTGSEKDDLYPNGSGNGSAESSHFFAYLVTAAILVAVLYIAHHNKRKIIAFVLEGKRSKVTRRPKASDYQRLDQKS
Sequence of UniProt Q969Z0 (Q969Z0 whole entry, looked up): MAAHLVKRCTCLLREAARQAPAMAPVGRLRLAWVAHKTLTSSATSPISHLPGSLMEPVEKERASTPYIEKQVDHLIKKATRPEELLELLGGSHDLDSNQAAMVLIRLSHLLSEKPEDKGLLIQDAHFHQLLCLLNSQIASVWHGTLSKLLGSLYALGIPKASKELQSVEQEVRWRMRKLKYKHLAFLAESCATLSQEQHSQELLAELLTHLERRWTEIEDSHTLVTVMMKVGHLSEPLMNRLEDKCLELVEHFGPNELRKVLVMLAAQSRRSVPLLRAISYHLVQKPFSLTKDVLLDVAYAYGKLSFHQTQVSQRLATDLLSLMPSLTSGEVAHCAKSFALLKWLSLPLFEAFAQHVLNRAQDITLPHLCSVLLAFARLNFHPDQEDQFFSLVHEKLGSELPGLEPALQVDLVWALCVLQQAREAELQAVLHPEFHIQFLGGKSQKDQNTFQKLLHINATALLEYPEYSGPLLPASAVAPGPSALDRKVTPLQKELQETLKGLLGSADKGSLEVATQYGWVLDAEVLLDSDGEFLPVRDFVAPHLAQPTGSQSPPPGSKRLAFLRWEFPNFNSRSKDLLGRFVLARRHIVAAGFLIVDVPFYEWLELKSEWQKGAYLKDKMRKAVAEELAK
Sequence of UniProt Q96BS2 (Q96BS2 whole entry, looked up): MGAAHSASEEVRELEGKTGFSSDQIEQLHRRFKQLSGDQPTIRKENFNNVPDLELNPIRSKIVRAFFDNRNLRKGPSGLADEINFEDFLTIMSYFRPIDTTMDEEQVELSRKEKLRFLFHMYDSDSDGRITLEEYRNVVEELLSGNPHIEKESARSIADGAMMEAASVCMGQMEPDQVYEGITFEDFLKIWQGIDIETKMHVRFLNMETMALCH
Sequence of UniProt O14933 (O14933 whole entry, looked up): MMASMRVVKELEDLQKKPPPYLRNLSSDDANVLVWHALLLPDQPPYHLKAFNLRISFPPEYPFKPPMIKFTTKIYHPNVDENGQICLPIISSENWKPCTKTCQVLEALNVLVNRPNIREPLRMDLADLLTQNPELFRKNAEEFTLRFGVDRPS
Sequence of UniProt Q9UNY4 (Q9UNY4 whole entry, looked up): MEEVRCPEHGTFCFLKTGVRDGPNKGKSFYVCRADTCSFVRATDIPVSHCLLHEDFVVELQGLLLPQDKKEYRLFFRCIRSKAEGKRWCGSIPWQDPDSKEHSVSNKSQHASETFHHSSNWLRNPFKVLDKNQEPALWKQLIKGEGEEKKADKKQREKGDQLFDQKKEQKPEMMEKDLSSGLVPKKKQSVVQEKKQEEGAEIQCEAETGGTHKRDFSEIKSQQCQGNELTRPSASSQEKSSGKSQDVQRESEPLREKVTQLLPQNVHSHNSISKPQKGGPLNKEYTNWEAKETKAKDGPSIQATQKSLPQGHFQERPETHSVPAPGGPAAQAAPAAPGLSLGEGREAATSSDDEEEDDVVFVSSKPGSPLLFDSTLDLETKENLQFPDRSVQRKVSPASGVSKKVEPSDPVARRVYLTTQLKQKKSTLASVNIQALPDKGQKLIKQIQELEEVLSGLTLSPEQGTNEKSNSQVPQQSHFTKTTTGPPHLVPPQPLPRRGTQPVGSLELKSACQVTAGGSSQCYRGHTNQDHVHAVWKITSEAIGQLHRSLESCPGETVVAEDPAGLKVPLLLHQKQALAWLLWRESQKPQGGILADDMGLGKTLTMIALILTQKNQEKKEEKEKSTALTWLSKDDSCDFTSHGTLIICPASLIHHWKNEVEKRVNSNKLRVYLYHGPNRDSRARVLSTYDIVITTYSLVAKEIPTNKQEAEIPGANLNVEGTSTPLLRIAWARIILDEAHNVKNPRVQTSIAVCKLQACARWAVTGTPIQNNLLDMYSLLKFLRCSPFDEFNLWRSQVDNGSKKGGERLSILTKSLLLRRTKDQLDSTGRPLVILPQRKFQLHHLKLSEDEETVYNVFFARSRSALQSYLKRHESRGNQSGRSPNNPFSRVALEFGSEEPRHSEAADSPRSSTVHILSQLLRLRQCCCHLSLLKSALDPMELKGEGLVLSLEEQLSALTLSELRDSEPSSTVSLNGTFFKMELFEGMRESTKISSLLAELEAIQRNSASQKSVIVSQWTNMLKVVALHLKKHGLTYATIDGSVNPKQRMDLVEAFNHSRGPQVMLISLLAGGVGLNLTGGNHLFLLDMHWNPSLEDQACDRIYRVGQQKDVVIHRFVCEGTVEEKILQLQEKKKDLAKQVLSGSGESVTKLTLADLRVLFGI
Sequence of UniProt P17480 (P17480 whole entry, looked up): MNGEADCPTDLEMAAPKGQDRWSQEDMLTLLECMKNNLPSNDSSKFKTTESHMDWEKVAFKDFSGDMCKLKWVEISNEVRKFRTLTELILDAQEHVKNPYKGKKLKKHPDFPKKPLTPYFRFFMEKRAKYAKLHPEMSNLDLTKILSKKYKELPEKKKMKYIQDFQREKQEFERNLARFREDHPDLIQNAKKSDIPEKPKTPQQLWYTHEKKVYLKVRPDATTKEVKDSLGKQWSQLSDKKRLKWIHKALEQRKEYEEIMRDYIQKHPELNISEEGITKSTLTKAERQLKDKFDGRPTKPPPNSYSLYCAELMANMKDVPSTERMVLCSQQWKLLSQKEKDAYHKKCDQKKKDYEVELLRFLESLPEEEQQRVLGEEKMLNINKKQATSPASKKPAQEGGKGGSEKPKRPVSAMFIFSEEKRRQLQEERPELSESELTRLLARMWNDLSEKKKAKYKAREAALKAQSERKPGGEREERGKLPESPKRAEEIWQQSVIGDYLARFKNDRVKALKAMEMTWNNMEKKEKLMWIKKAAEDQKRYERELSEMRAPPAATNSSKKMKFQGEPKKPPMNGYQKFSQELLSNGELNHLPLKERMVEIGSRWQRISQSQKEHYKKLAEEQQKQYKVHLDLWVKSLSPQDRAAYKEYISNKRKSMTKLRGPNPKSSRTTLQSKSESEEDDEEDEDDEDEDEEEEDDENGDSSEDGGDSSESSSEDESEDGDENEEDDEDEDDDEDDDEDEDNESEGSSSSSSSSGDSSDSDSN
Sequence of UniProt Q9NX07 (Q9NX07 whole entry, looked up): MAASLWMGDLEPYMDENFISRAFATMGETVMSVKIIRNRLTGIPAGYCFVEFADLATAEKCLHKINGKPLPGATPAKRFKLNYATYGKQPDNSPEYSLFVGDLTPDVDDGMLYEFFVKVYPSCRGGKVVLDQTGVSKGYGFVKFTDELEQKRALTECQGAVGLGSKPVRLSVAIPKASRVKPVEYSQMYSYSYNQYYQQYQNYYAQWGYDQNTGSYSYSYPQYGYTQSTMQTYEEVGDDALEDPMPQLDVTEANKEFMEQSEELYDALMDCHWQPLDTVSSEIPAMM

Target	log2 fold change [1]	log2 fold change [2]	log2 fold change [3]	log2 fold change [4]	log2 fold change [5]	log2 fold change [6]	log2 fold change [7]	log2 fold change [8]	log2 fold change [9]	log2 fold change [10]	log2 fold change [11]	log2 fold change [12]	log2 fold change [13]	log2 fold change [14]	log2 fold change [15]
TMOD1 (UniProt P28289)	-0.029	-0.032	0.011	-0.02	0.014	-0.007	-0.013	0.031	0.008	-0.015	0.005	-0.312 (active)	0.02	-0.005	0.01
TTC12 isoform 2 (UniProt Q9H892)	-0.128	-0.073	-0.143	0.018	0.004	0.033	0.075	0.007	-0.041	-0.073	-0.01	-0.163	0.078	-0.058	-0.03
UBTF (UniProt P17480)	0.001	0.031	-0.021	-0.039	0.004	0	0.015	0.044	-0.01	-0.042	-0.045	-0.315 (active)	0.044	-0.012	0.032
TRNAU1AP (UniProt Q9NX07)	-0.145	0.016	0.018	0.046	0.015	0.012	-0.06	0.059	-0.011	-0.013	0.079	-0.178	0.026	-0.017	-0.047
TIMELESS (UniProt Q9UNS1)	0.018	-0.039	-0.082	0.024	0.005	-0.137	-0.052	0.045	0.029	-0.035	0	-0.412 (active)	0.018	0.062	0.017
UBE2L6 (UniProt O14933)	0.038	-0.139	-0.018	0.036	-0.055	0.024	0.043	-0.032	-0.002	-0.096	-0.071	-0.477 (active)	0.037	0	-0.011
TESC (UniProt Q96BS2)	0.031	-0.025	0.053	0.05	0.02	0.012	0.012	-0.036	-0.035	0.049	-0.036	0.058	0.103	-0.014	-0.111
TMEM87B (UniProt Q96K49)	0.008	0.086	-0.006	-0.02	0.023	-0.012	-0.011	-0.016	-0.019	-0.048	-0.024	0.018	0.026	-0.037	-0.097
TUBGCP3 (UniProt Q96CW5)	-0.031	0.029	-0.038	0.043	0.038	-0.083	-0.023	0.009	0.002	0.012	-0.014	-0.459 (active)	-0.014	0.019	-0.003
TPP2 (UniProt P29144)	0.013	-0.005	-0.005	-0.02	0.019	0.01	0.006	0.013	0	0.003	-0.015	-0.121	0.02	-0.011	0.003
TPM1 (UniProt H7BYY1)	0.014	-0.111	-0.023	0.028	0.02	0.101	0.059	-0.017	0.013	0.033	0.057	0.136	-0.024	-0.049	0.008
TTC37 (UniProt Q6PGP7)	0.03	-0.001	-0.163	0.013	-0.085	-0.408 (active)	-0.012	0.065	0.005	-0.087	0.136	0.153	0.03	0.046	–
TBRG4 (UniProt Q969Z0)	-0.016	-0.03	-0.035	0.007	0.059	0.004	-0.006	0.038	0.022	0.019	0.017	-0.238	0.034	0.008	0.042
TTC27 (UniProt Q6P3X3)	-0.018	0.027	-0.009	-0.031	0.01	-0.047	-0.03	0.057	-0.028	-0.023	-0.027	-0.403 (active)	0.053	-0.06	-0.002
TTI1 (UniProt O43156)	-0.007	0.004	0.005	0.001	0.016	-0.047	-0.015	-0.003	0.01	-0.001	-0.037	-0.452 (active)	0.089	-0.019	-0.017
TRIM11 (UniProt Q96F44)	-0.019	0.053	-0.021	0.055	0.023	-0.104	-0.015	-0.019	-0.004	-0.023	0.018	-0.222 (active)	0.046	-0.035	-0.045
TRAPPC9 isoform 2 (UniProt Q96Q05)	0.034	0.005	-0.051	-0.011	0.068	-0.07	0.026	0	-0.011	-0.073	0.005	-0.375 (active)	0.046	0	-0.049
TTF2 (UniProt Q9UNY4)	-0.008	-0.062	-0.012	-0.023	0.018	-0.042	0.004	0.02	0.019	-0.067	0.02	-0.317 (active)	0.008	-0.032	-0.074
TNIK isoform 4 (UniProt Q9UKE5)	-0.019	0.087	0.203	0.11	-0.011	-0.198	-0.022	0.483 (active)	0.08	-0.021	-0.019	-0.135	0.004	-0.114	0.208
TGOLN2 isoform 7 (UniProt O43493)	-0.059	-0.004	0.023	0.021	0.033	-0.029	-0.087	0.014	0.019	0.008	-0.02	0.089	0.055	-0.047	-0.019
UBAP2L isoform 5 (UniProt Q14157)	-0.141	0.015	-0.035	0.055	-0.058	0.024	-0.106	0.048	0.01	0.02	0.013	0.126	-0.037	-0.018	-0.042
